{
  "source": "PubChem BioAssay AID463190",
  "about": "(Sanford-Burnham Center for Chemical Genomics, 2010)",
  "note": "Out of some 330,000 compounds screened, about 7,300 (2.2%) were called active. For the sample, actives were picked, then their nearest neighbours and some compounds at random. A number with no mark means an inactive call.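 The calls were made as follows: active = inhibition of at least 40%; inactive = the rest.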",
  "data": [
    {"assay": "growth inhibitors of tim10-1 mutant yeast, primary screen, luminescence, uHTS (AID 463190);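 also: mutant grown at 25 °C; 0% = DMSO wells with yeast and 100% = wells holding no yeast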", "details": "S. cerevisiae tim10-1 ts strain growth, BacTiter-Glo, 24 h; at 20 µM; active compounds read high", "values": [
      {"smiles": "CCN(CC)CCN(C(=O)c1cc(Cl)sc1Cl)c1nc2cc3c(cc2s1)OCO3", "inhibition": "36.6%"},
      {"smiles": "CS(=O)(=O)c1sc2nc(-c3ccccc3)cc(-c3ccccc3)c2c1N", "inhibition": "49.2% (active)"},
      {"smiles": "Cc1ccc(CCNC(=O)C2CCN(S(=O)(=O)N3CCCC3)CC2)cc1", "inhibition": "4.68%"},
      {"smiles": "CCOC(=O)CSc1nc2c(c(=O)n(C)c(=O)n2C)n1Cc1ccccc1F", "inhibition": "10.3%"},
      {"smiles": "Cc1ccccc1OCC(=O)Nc1ccc(N2CCN(C(=O)C(C)C)CC2)c(Cl)c1", "inhibition": "63.3% (active)"},
      {"smiles": "O=C(COC(=O)C1CCCCC1)Nc1ccc([N+](=O)[O-])cc1", "inhibition": "13.8%"},
      {"smiles": "O=C(c1ccc2nc(N3CCOCC3)sc2c1)N1CCN(c2ccc(Cl)cc2)CC1", "inhibition": "49.1% (active)"},
      {"smiles": "COC(=O)CN1C(=O)[C@H]2[C@@H](/C=C/c3ccccc3)N3C(=O)CN(Cc4ccccc4)C(=O)[C@@]3(Cc3ccccc3)[C@H]2C1=O", "inhibition": "8.2%"},
      {"smiles": "COc1ccccc1C(=O)NCC(=O)OCC(=O)NNC(=O)c1ccc(Br)cc1", "inhibition": "-10.1%"},
      {"smiles": "Cc1ccc(C(=O)/C=C/c2c(C)nn(-c3ccccc3)c2Cl)cc1", "inhibition": "42.7% (active)"},
      {"smiles": "S=C(NCc1cccnc1)Nc1ccc(Cl)cc1Cl", "inhibition": "15%"},
      {"smiles": "Cc1ccccc1/C=C\\c1nc(O)c([N+](=O)[O-])c(=O)[nH]1", "inhibition": "-8.34%"},
      {"smiles": "CCOC(=O)c1ccc(N2C(=O)CC(N3CCC(C(=O)OCC)CC3)C2=O)cc1", "note": "(stereo not given)", "inhibition": "43.8% (active)"},
      {"smiles": "COc1ccc(/C=C2\\SC(=S)N(CCC(=O)Nc3cccc(C(=O)O)c3)C2=O)cc1OC", "inhibition": "21.8%"},
      {"smiles": "COc1ccc(NC(=O)C(CC(C)C)NC(=O)C2CCC(C)CC2)cc1", "note": "(stereo not given)", "inhibition": "23.1%"},
      {"smiles": "Cc1ccc(C(=O)N/N=C\\c2cc(Br)c(Br)o2)cn1", "inhibition": "3.87%"},
      {"smiles": "COc1ccc(-n2cc(-c3ccccc3)c3c(=S)nc[nH]c32)cc1", "inhibition": "40.1% (active)"},
      {"smiles": "CC(=O)c1ccc(Cc2ncc(C(F)(F)F)cc2Cl)s1", "inhibition": "3.28%"},
      {"smiles": "COC(=O)c1ccccc1NC(=O)CN(Cc1ccc(Cl)cc1)S(C)(=O)=O", "inhibition": "10.7%"},
      {"smiles": "COc1ccc(Cc2nnc(NC(=O)c3cc(OC)c(OC)c(OC)c3)s2)cc1OC", "inhibition": "8.1%"},
      {"smiles": "Cc1ccc2c(c1)N(CCCC(=O)NCc1cccnc1)C(=O)CO2", "inhibition": "-19.6%"},
      {"smiles": "CCc1cccc(CC)c1NC(=S)NCc1ccc2[nH]c(C)cc2c1", "inhibition": "48.6% (active)"},
      {"smiles": "COc1c(C(=O)N2CCCC2)ccc2ccccc12", "inhibition": "6%"},
      {"smiles": "CC1=C(/C=C/C(C)=C/C=C/C(C)=C/C=C/C=C(C)/C=C/C=C(C)/C=C/C2=C(C)CCCC2(C)C)C(C)(C)CCC1", "inhibition": "10.6%"},
      {"smiles": "O=C(NCC1CCCO1)C1CCN(C2CCN(C(=O)C3CCCCC3)CC2)CC1", "note": "(stereo not given)", "inhibition": "-2.3%"},
      {"smiles": "C/C(=N\\NC(=S)NCc1ccccc1)c1ccc(Cl)cc1", "inhibition": "22.9%"},
      {"smiles": "CCNC(=S)N(CCc1c(C)[nH]c2ccc(C)cc12)Cc1ccco1", "inhibition": "45.6% (active)"},
      {"smiles": "Cc1ccc(CNC(=O)Cc2cn(C)c3ccccc23)cc1", "inhibition": "27.3%"},
      {"smiles": "Cc1ccc(N2C(=O)C(Cc3ccccc3)NC2=S)cc1", "note": "(stereo not given)", "inhibition": "44.1% (active)"},
      {"smiles": "CSCCC1NC(=O)N(CC(=O)Nc2cccc(S(=O)(=O)N3CCCCCC3)c2)C1=O", "note": "(stereo not given)", "inhibition": "10.1%"},
      {"smiles": "CCN(CC)Cc1csc2ccc(Br)cc12", "inhibition": "7.29%"},
      {"smiles": "CCc1ccccc1NC(=O)Cc1cn(C)c2ccccc12", "inhibition": "24.8%"},
      {"smiles": "Nc1ccccc1Sc1ccc(C(F)(F)F)cc1[N+](=O)[O-]", "inhibition": "40.4% (active)"},
      {"smiles": "O=C(Nc1cc(-c2nn(CC(=O)N3CCCCC3)c(=O)c3ccccc23)ccc1N1CCOCC1)c1ccc(Cl)cc1", "inhibition": "5.87%"},
      {"smiles": "CCOc1ccc(C(c2c(C)[nH][nH]c2=O)c2c(C)[nH][nH]c2=O)cc1OCC", "inhibition": "45.9% (active)"},
      {"smiles": "CCN(CC)C(=O)c1sc2nc(-c3ccccc3)ccc2c1N", "inhibition": "21%"},
      {"smiles": "CCn1nc(C(=O)NNS(=O)(=O)c2cc(/C=C/C(=O)O)cc(OC)c2OC)c2ccccc2c1=O", "inhibition": "-3.64%"},
      {"smiles": "CC(C)c1ccc(/C=C2\\NC(=O)NC2=O)cc1", "inhibition": "10.2%"},
      {"smiles": "CN(C)CCN(C(=O)C1=COCCO1)c1nc2ccc(Cl)cc2s1", "inhibition": "66.5% (active)"},
      {"smiles": "CCCCn1c(=S)[nH]c2cc(S(=O)(=O)N3CCCCC3)ccc21", "inhibition": "19.1%"},
      {"smiles": "COc1ccc(/C=C2\\SC(=O)N(CCC(=O)NC3CCS(=O)(=O)C3)C2=O)cc1", "note": "(stereo not given)", "inhibition": "-0.597%"},
      {"smiles": "COc1ccc2[nH]c3c(c2c1)CCN1C(=O)C(CC(=O)NCc2cccc(C(F)(F)F)c2)C[C@H](C(=O)N2CCOCC2)[C@@]31C", "note": "(stereo not given in full)", "inhibition": "11%"},
      {"smiles": "COc1ccc(C(=O)NC(=S)NNC(=O)c2c(-c3ccccc3)noc2C)cc1", "inhibition": "41.5% (active)"},
      {"smiles": "CSc1ccc(CN2C(=O)NC3(CCCCCC3)C2=O)cc1", "inhibition": "23.7%"},
      {"smiles": "CC12CN(NC(=O)c3ccc(Cl)cc3)C3(C#N)CC1CCC23C", "note": "(stereo not given)", "inhibition": "36.5%"},
      {"smiles": "Cc1cc(NC(=O)CCS(=O)(=O)c2ccc(F)cc2)no1", "inhibition": "-5.29%"},
      {"smiles": "O=C(NCc1ccc(Cl)cc1)NCc1ccc(Cl)cc1", "inhibition": "-35.2%"},
      {"smiles": "Cc1cc(C)nc(S/C=C/C(=O)c2ccccc2)n1", "inhibition": "62.9% (active)"},
      {"smiles": "COc1cc(/C=C2/C(=O)ON=C2C)ccc1OCc1cccc(F)c1", "inhibition": "9.41%"},
      {"smiles": "O=C(Nc1ccc(-n2cccn2)cc1)C1CCN(Cc2ccsc2)CC1", "inhibition": "-13.1%"},
      {"smiles": "Cc1ccc(NS(=O)(=O)c2c(C)[nH]c(=O)[nH]c2=O)cc1C", "inhibition": "0.26%"},
      {"smiles": "COc1ccc([N+](=O)[O-])cc1-c1nc2ccccc2nc1-c1ccccc1", "inhibition": "38.3%"},
      {"smiles": "Cc1cc(-c2ccc(S(=O)(=O)N3CCN(c4cccc(C(F)(F)F)c4)CC3)s2)on1", "inhibition": "-2.35%"},
      {"smiles": "CCN(CCn1cccn1)Cc1cn[nH]c1-c1ccc(OC)cc1F", "inhibition": "6.84%"},
      {"smiles": "COCCOC(=O)C1=C(C)N=c2s/c(=C\\c3cccs3)c(=O)n2C1c1cccs1", "note": "(stereo not given)", "inhibition": "15.4%"},
      {"smiles": "Cc1ccc(NC(=O)COC(=O)CCc2nc3ccccc3n2-c2ccccc2)c(C)c1", "inhibition": "10.3%"},
      {"smiles": "C[n+]1ccc(/C=C/c2c[nH]c3ccccc23)cc1", "inhibition": "10.5%"},
      {"smiles": "CCCN(C(=O)CSc1nnnn1C)c1c(N)n(Cc2ccccc2)c(=O)[nH]c1=O", "inhibition": "-2.11%"},
      {"smiles": "COc1ccnc(Oc2ccccc2)n1", "inhibition": "-10.3%"},
      {"smiles": "CCC(NC(=O)c1ccccc1NC(=O)c1ccccc1)C(=O)NNC(=O)CSc1nc2ccccc2o1", "note": "(stereo not given)", "inhibition": "11%"},
      {"smiles": "CCOC(=O)c1nnn(-c2nonc2-n2cccc2)c1CN1CCC(C(=O)OCC)CC1", "inhibition": "31.9%"},
      {"smiles": "CCOC(=O)c1c(-c2ccccc2)oc2cc(Br)c(O)cc12", "inhibition": "48.2% (active)"},
      {"smiles": "Cc1cc(C)cc(OCC(=O)NCc2cc(C)nc3ccccc23)c1", "inhibition": "20.5%"},
      {"smiles": "Cc1csc(NC(=S)Nc2cccc(Cl)c2)n1", "inhibition": "29.1%"},
      {"smiles": "COc1ccc(CN2CCN(Cc3ccc(OC)c(OC)c3OC)CC2)cc1", "inhibition": "-1.36%"},
      {"smiles": "CCCCN(C)CCNC(=O)C1CCCN(S(=O)(=O)c2cccc3nsnc23)C1", "note": "(stereo not given)", "inhibition": "8.01%"},
      {"smiles": "COc1ccc2c(c1)C(NS(=O)(=O)OCC(Cl)(Cl)Cl)CCC2", "note": "(stereo not given)", "inhibition": "45.1% (active)"},
      {"smiles": "CC(=O)NNC(=O)c1csc(Cc2c(Cl)sc3ccc(Cl)cc23)n1", "inhibition": "23.3%"},
      {"smiles": "N/C(=N\\OC(=O)CCC1CCCCC1)c1ccccn1", "inhibition": "47.6% (active)"},
      {"smiles": "CCOC(=O)N1CCC(NC(=O)C(NS(=O)(=O)c2ccc3c(c2)CCN3C(=O)CC)C(C)C)CC1", "note": "(stereo not given)", "inhibition": "-1.74%"},
      {"smiles": "Cc1ccc(-c2ccc(=O)n(CC(=O)NCCCN3CCCCC3)n2)cc1", "inhibition": "-3.38%"},
      {"smiles": "CC(=O)Nc1ccc(C(=O)/C=C/c2ccc[nH]2)cc1", "inhibition": "-13.3%"},
      {"smiles": "O=C(c1cn2ccccc2n1)N1CCc2c([nH]c3ccccc23)C1c1ccccn1", "note": "(stereo not given)", "inhibition": "22.4%"},
      {"smiles": "CCOC(=O)C1CCN(C(=O)COc2cccc3ccccc23)CC1", "inhibition": "6.37%"},
      {"smiles": "COc1ccc(NC(=O)C2C3CCC(O3)C2C(=O)O)cc1OC", "note": "(stereo not given)", "inhibition": "-1.54%"},
      {"smiles": "O=C1CC(c2ccccc2)=NN1c1ccc([N+](=O)[O-])cc1", "inhibition": "44.5% (active)"},
      {"smiles": "CCOC(=O)c1cccc(NC(=O)CCOc2ccccc2)c1", "inhibition": "12.6%"},
      {"smiles": "O=C(/C=C(O)/C=C/c1ccc(O)cc1)/C=C/c1ccc(O)cc1", "inhibition": "4.38%"},
      {"smiles": "COc1ccc(N(CC(=O)Nc2cc(OC)ccc2OC)S(=O)(=O)c2c(C)noc2C)cc1", "inhibition": "29.9%"},
      {"smiles": "CCOC(=O)NC(=O)/C(C#N)=C\\c1ccccc1", "inhibition": "2.89%"},
      {"smiles": "Cc1ccoc1C(=O)Nc1cccc(Oc2ccccc2)c1", "inhibition": "49.3% (active)"},
      {"smiles": "CC(=O)Oc1ccc2c(=O)oc(-c3ccc([N+](=O)[O-])cc3)nc2c1", "inhibition": "22.6%"},
      {"smiles": "COc1cccc(NC(=S)N(CCc2c(C)[nH]c3ccccc23)Cc2ccco2)c1", "inhibition": "32.4%"},
      {"smiles": "COc1ccc(C(=O)Nc2cc(C)c(NC(=O)c3ccccc3OC)cn2)cc1", "inhibition": "-34.5%"},
      {"smiles": "COc1ccc(C2CC(c3ccc(C)cc3)Nc3ncnn32)cc1", "note": "(stereo not given)", "inhibition": "31.2%"},
      {"smiles": "CCOc1cc(C(=O)Nc2ncccn2)cc(OCC)c1OCC", "inhibition": "8.23%"},
      {"smiles": "O=C(COc1ccc(-n2cnnn2)cc1)Nc1ccccc1Cl", "inhibition": "-7.79%"},
      {"smiles": "O=c1nc2s/c(=C\\c3ccco3)c(=O)n2nc1Cc1ccccc1", "inhibition": "63% (active)"},
      {"smiles": "CC(OC(=O)c1ccc(S(=O)(=O)N2CCOCC2)cc1)c1ccccc1", "note": "(stereo not given)", "inhibition": "23.8%"},
      {"smiles": "CCOC(=O)c1c(NC(=O)c2ccc(S(=O)(=O)N(C)CC3CCCO3)cc2)sc2c1CC(C)(C)NC2(C)C", "note": "(stereo not given)", "inhibition": "3.46%"},
      {"smiles": "CCOC(=O)c1c(Cc2ccc(Cl)cc2)c[nH]c1C", "inhibition": "29.9%"},
      {"smiles": "O=C(CCNC(=O)c1ccccc1)Nc1nc2ccccc2s1", "inhibition": "-11%"},
      {"smiles": "CCC(C)N(C)C1CCN(C(=S)Nc2ccc(OC)cc2)CC1", "note": "(stereo not given)", "inhibition": "2.23%"},
      {"smiles": "O=S(=O)(c1ccc(F)cc1)N1CCN(C(=S)NC2CCCC2)CC1", "inhibition": "16%"},
      {"smiles": "O=C(Cn1nc(Cc2cccnc2)c2ccccc2c1=O)NCC1COc2ccccc2O1", "note": "(stereo not given)", "inhibition": "14.3%"}
    ]}
  ]
}
